Laboratory results: PubChem BioAssay AID1851 (National Center for Advancing Translational Sciences (NCATS), 2009)
In all, about 16,000 compounds went through this assay and about 5,100 (32%) were called active. Roughly 25% stayed inconclusive and do not appear here. Calls follow the shape of the dose curve; as a rule, active = well fitted curve in the direction sought with a large enough effect; inconclusive = small, poorly fitted or top-dose-only effect, or effect the other way; inactive = no such curve, though single readings can be large or run the other way. The list shows a part of the results.

These molecules were tested against Cytochrome P450 3A4 (Homo sapiens) (UniProt P08684) (assay: Cytochrome panel assay with activity outcomes). Conditions: recombinant CYP, pro-luciferin dealkylation, luminescence, p450-cyp3a4; series mostly up to 57.1 µM.
Sequence of Cytochrome P450 3A4 (Homo sapiens) (P08684 whole entry, looked up): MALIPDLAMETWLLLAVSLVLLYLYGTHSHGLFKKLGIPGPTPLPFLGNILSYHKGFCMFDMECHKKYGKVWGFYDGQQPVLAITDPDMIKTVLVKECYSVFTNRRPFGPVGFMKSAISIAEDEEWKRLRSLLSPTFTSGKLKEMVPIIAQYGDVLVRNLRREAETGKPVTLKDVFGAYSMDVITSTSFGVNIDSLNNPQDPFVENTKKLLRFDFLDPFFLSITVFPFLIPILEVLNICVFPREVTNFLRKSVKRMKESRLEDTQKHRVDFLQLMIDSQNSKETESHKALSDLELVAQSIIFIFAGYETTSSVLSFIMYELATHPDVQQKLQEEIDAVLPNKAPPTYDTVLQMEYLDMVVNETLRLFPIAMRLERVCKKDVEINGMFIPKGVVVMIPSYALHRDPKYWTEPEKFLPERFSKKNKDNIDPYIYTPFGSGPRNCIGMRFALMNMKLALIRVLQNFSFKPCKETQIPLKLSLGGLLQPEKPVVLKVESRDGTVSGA
% is scaled to controls: 0 for no effect and ±100 for the full control effect.

activity, negative = inhibition, inactive:
Cc1ccc(NC(=O)c2nnn(-c3cc(C)cc(C)c3)c2N)cc1 5.32% [at 2.29 µM]
CO[C@@H]1COC(=O)C/C=C\[C@H](C)COC(=O)[C@H](C)NC(=O)C/C=C\[C@H]1C -19.1% [at 11.4 µM]

AC50, active:
Cc1cccc(CNc2nc(-c3ccccc3CN(C)C)nc3ccccc23)c1 10 µM
O=C(Cc1ccc(-n2c(=O)[nH]c3ccccc3c2=O)cc1)N1CCN(c2cccc(Cl)c2)CC1 3.16 µM
Cc1ccc(OCCNC(=O)c2cncc(Br)c2)cc1C 7.08 µM
c1cc(NC2CC2)nc(-c2ccoc2)n1 5.01 µM
S=C(S)O[C@@H]1C[C@@H]2C[C@H]1[C@@H]1CCC[C@H]21 3.98 µM
COC(=O)c1sccc1NC(=O)c1cc(-c2ccc(C)cc2C)nc2ccccc12 7.08 µM
COc1ccc(OC)c2[nH]c(=O)c(CCNC(=O)c3ccc(S(=O)(=O)N4CCCC4)cc3)cc12 15.8 µM
CC(C)CNC(=O)c1ccc(COc2ccc(Cl)cc2Cl)o1 20 µM
Cc1nc2cc(NC(=O)CSc3nc4c(C)cccc4cc3C#N)ccc2s1 2.82 µM
COC(=O)c1ccc(C(=O)OC)c(NC(=S)N2CCN(c3ccccc3)CC2)c1 7.94 µM
O=C(CSc1n[nH]c(-c2ccccc2O)n1)N1CCCc2ccccc21 3.16 µM
COc1ccc(C(=O)N2CCC[C@@]3(CCN(CC(C)C)C3)C2)cc1 7.94 µM
CCNc1ncc2nc(C)c(=O)n(Cc3cccc(OC)c3)c2n1 7.94 µM
Cc1cc2nc(C3CCCN(C(=O)NCc4ccccc4)C3)[nH]c2cc1C (configuration not stated) 10 µM

AC50, inactive:
Cc1ccc(C(=O)/C=C2\NCC(C)NC2=O)cc1 (configuration not stated)
COc1ccccc1C(=O)NC(=S)N1CCCc2ccccc21
Cn1cccc1C(=O)N1CCC2(CCN(C(=O)Nc3cccc(F)c3)CC2)CC1
COc1ccc(C(=O)OC(C)CN2CCN(C)CC2)cc1OC (configuration not stated)
CN1CCC2(CC1)C1CN(C)CC=C1C(C#N)=C(N)C2(C#N)C#N (configuration not stated)
CCCCOc1ccccc1N
COCCNc1cc(-c2ccccc2C)ncn1
O=C(O)CCC(=O)N1CCC[C@H]1C(=O)O
O=C(c1cc(-c2ccco2)on1)N1CCOCC1
CCOC(=O)Cc1csc(NC(=O)c2ccc(S(=O)(=O)N3CCCCC3)cc2)n1
OC[C@H]1O[C@H](n2cnc3c(NC4CCCC4)nc(Cl)nc32)[C@@H](O)[C@@H]1O
